In all, about 53,000 compounds went through this assay and about 900 (1.7%) showed an effect of 50% or more. This is one part of a sample in which strong results are shown more often than they occur.
The compounds below were run on Mycobacterium tuberculosis (assay: Cornell - Phenotypic assay to identify agents that inhibit growth of Mycobacterium tuberculosis). Conditions: 10 mM as filed; unlikely as a test dose.
Format: functional
Parameters: scale not given: direction of the effect not stated beside the values
For `Cn1nc(Br)c2c(NCCCS(N)(=O)=O)ncnc21`, the “Percent Effect” value was 24.15%. With `O=C(O)C(F)(F)F.O=C(O)C(F)(F)F.O=C(O)c1c(-c2cccnc2)ncc2c1CCN(Cc1ccccn1)C2` the “Percent Effect” value was -51.27%. For `CCCc1ccc(CN2CCC3(CCC(=O)N(CCO)C3)CC2)o1`, the “Percent Effect” value was 9.804%. With `N#Cc1ncn(CC(=O)Cc2c(F)cccc2Cl)n1` the “Percent Effect” value was 41.98%. In the case of `Fc1cccc(CN2CCC(c3noc(-c4ccccn4)n3)CC2)c1F`, the “Percent Effect” value is reported as 10.24%. `COCc1noc(-c2ccc(N(C)Cc3ncccc3C)nc2)n1` was tested, and the “Percent Effect” value was 3.239%. With `Cn1cc(CN(Cc2ccccc2)CC(O)c2cccs2)cn1` (configuration not stated) the “Percent Effect” value was 103.2%. With `Fc1ccccc1CN1CCCN(c2ccc3cc[nH]c3n2)CC1` the “Percent Effect” value was 55.73%. In the case of `CN1CCOC(C)(C(=O)N2CCN(C3CCCC3)CC2)C1` (configuration not stated), the “Percent Effect” value is reported as -58.81%. In the case of `Cc1cnn(CC2CCCN2Cc2nc3ccccc3n2C)c1` (configuration not stated), the “Percent Effect” value is reported as 81.85%. `CC(C)(C)c1n[nH]cc1CNC1CCC(OCC(F)(F)F)CC1.Cl` (configuration not stated) was tested, and the “Percent Effect” value was -6.883%. `CC(NC(=O)c1cn(CCC2CCCCC2)nn1)c1cnn(C)c1` (configuration not stated) was tested, and the “Percent Effect” value was -6.193%. In the case of `CC(C)=CCN1CCC2(CC1)CC(=O)N(Cc1cc(F)cc(F)c1)C2`, the “Percent Effect” value is reported as 20.01%. `Cc1nn(C)c(C)c1NC(=O)CN1CCOC(CN(C)C)C1` (configuration not stated) was tested, and the “Percent Effect” value was 13.8%. For `CC(O)CCN(C)C(=O)Nc1cc(F)cc(Br)c1` (configuration not stated), the “Percent Effect” value was 23%. `OCC1(CC2CCCCO2)CCN(c2cnc3ccccc3n2)CC1` (configuration not stated) was tested, and the “Percent Effect” value was 107%. `Cc1cnn(CC(C)NCc2nc(-c3ccoc3)no2)c1` (configuration not stated) was tested, and the “Percent Effect” value was -18.82%. In the case of `O=C(c1cncs1)N1CCc2[nH]nc(Nc3ccccc3)c2C1`, the “Percent Effect” value is reported as 58.68%. In the case of `CCN(CC)c1ccc(NS(=O)(=O)c2cnn(C)c2)cn1`, the “Percent Effect” value is reported as 9.807%. In the case of `COC(=O)C(CCSC)NC(=O)Cc1c(C)nn(-c2ccccc2)c1C` (configuration not stated), the “Percent Effect” value is reported as 87.19%. With `c1cc(-c2n[nH]cc2-c2ccnc(N3CCCC3)n2)ccn1` the “Percent Effect” value was 22.12%. `Cc1ccccc1CC1(CO)CCCN(c2ncncc2C(C)C)C1` (configuration not stated) was tested, and the “Percent Effect” value was 81.01%. For `Cn1cc(CNC2CCCOc3c(Cl)cccc32)cn1` (configuration not stated), the “Percent Effect” value was 11.42%. In the case of `Cc1noc([C@]23COC[C@H]2CN(C(=O)COC2CCCC2)C3)n1`, the “Percent Effect” value is reported as 1.713%. For `CCCn1cc(-c2ccnc(NC3CCc4ccccc4C3)n2)c(C)n1` (configuration not stated), the “Percent Effect” value was 8.734%. In the case of `Cc1ccccc1CC(=O)N1CCCn2cncc2C1`, the “Percent Effect” value is reported as -17.85%. `Cc1ccc(-c2noc(C3CCN3C(=O)c3ccn(C)n3)n2)s1` (configuration not stated) was tested, and the “Percent Effect” value was 54.98%. `CCc1ccc(NC(=O)N2C[C@H]3C[C@H](C(=O)N4CCCC4)[C@@H](C2)O3)cc1` was tested, and the “Percent Effect” value was -25.04%. `CC(C)c1noc(CN2CCN(C(=O)c3cc(Cl)ccc3F)CC2)n1` was tested, and the “Percent Effect” value was 34.44%. With `CCNC(=O)[C@@H]1CN(Cc2ccccc2)C[C@H]1C(=O)c1ccc(F)cc1` the “Percent Effect” value was 56.73%. With `Fc1cccc(N2CCCC3(CN(Cc4ccccn4)CCO3)C2)c1.O=C(O)C(F)(F)F.O=C(O)C(F)(F)F.O=C(O)C(F)(F)F` (configuration not stated) the “Percent Effect” value was 43.65%. For `COc1ccccc1NC(=O)CC(C)NCCc1sc(C)nc1C` (configuration not stated), the “Percent Effect” value was 109.1%. With `Cc1ccc(C(=O)CC(SC2CCCCC2)C(=O)O)cc1` (configuration not stated) the “Percent Effect” value was 44.78%. With `Cc1cc(NC(=O)C2CCN(c3nnc(C)c(C)c3C#N)CC2)no1` the “Percent Effect” value was -12.4%. With `CCN1CC(C(=O)N(C)Cc2cc3cc(F)ccc3[nH]2)CC1=O` (configuration not stated) the “Percent Effect” value was 42.66%. With `O=C(NCCCN1CCOCC1)Nc1cnc2cc(Cl)ccc2c1O` the “Percent Effect” value was 32.37%. `COC(=O)CNC(=O)C1CCN(S(C)(=O)=O)CC1` was tested, and the “Percent Effect” value was -1.242%. In the case of `COc1ccc2c(c1)C(=O)N(C)C1(CCN(CC3CC3)CC1)N2`, the “Percent Effect” value is reported as -6.53%. In the case of `Cc1cn2c(n1)CCC(NC(=O)CCCn1cncn1)C2` (configuration not stated), the “Percent Effect” value is reported as -12.33%. With `CC(C)c1nc(CNc2ccc(N3CCC(CO)CC3)cn2)cs1` the “Percent Effect” value was 20.33%. `CC(=O)c1ccc(N2CCN(C(=O)c3cc(C(C)C)nn3C)CC2)cc1` was tested, and the “Percent Effect” value was 16.14%. `CCC(C(=O)Nc1ccc2cn(CC)nc2c1)N1CCCC1=O` (configuration not stated) was tested, and the “Percent Effect” value was 13.02%. `O=C(O)C(F)(F)F.O=C(c1ccc(F)cc1)N1C[C@@H]2CCN(c3cccnc3)C[C@@H]2C1` was tested, and the “Percent Effect” value was -2.234%. For `O=C(c1ccc[nH]1)N(Cc1ccc(O)cc1)CC1CC1`, the “Percent Effect” value was 43.3%. With `CCOc1ccccc1-n1c(C2CC(=O)N(C)C2)n[nH]c1=O` (configuration not stated) the “Percent Effect” value was -16.7%. For `CCOc1cccc(C2CC(=O)NCc3nc(N4CCCC4)sc32)c1` (configuration not stated), the “Percent Effect” value was -20.96%. `CCn1ccc(-c2cc(NCCCOc3ccccc3C)nc(C)n2)n1` was tested, and the “Percent Effect” value was 93.67%. In the case of `COc1ccccc1NC(=O)Cn1c(=O)nc(N)c2cc(C)sc21`, the “Percent Effect” value is reported as -16.18%. With `Cc1noc(C)c1CNC(=O)NCCC(=O)N1CCCc2ccccc21` the “Percent Effect” value was -5.48%. In the case of `COc1ccc(CNC(Cc2ccsc2)c2ccc(C)cn2)c(OC)c1` (configuration not stated), the “Percent Effect” value is reported as 18.63%. In the case of `CCCc1nnc(N2CCN(c3ccccc3Cl)CC2)o1`, the “Percent Effect” value is reported as 51.83%. In the case of `CN1C(=O)[C@H]2CC[C@@H]1CN(c1ncnc3ccsc13)C2`, the “Percent Effect” value is reported as 26.9%. In the case of `O=C(Nc1ccccc1OCc1ccccn1)NC1CCOCC1`, the “Percent Effect” value is reported as 30.18%. `CC(C)Cc1cc(NC(=O)c2ccccc2F)n(C)n1` was tested, and the “Percent Effect” value was 11%. `CC1(C)OC(=O)N(CCOc2ccc(F)cc2)C1=O` was tested, and the “Percent Effect” value was 15.77%. For `CC(C)c1cc(=O)[nH]c(-n2nc(C3CC3)cc2N)n1`, the “Percent Effect” value was 108.3%. For `CC(C)CN1C[C@H](COCc2ccccc2)Oc2ncccc2C1=O`, the “Percent Effect” value was -10.08%. In the case of `CNC(=O)CN1CCN(C(=O)Nc2ccc(Cl)cc2F)CC1`, the “Percent Effect” value is reported as -7.252%. In the case of `O=C(NCCCN1CCCC1=O)c1ccc(-n2ccc3ccccc32)s1`, the “Percent Effect” value is reported as 19.74%. In the case of `CN(C)CCNc1ccc(-c2nc(COc3ccccc3)no2)cn1`, the “Percent Effect” value is reported as 16.69%. With `CC1CCN(c2ccc(C(=O)N3CCCC3c3ccc[nH]3)cn2)CC1` (configuration not stated) the “Percent Effect” value was 84.24%. `Cc1cn2c(n1)CCC(NC(=O)CCOc1cccc(F)c1)C2` (configuration not stated) was tested, and the “Percent Effect” value was 5.433%.

Reference: ChEMBL document CHEMBL3988442, “University of Dundee, Small-Polar-MMV Screening Library” (2021)
